Among the data in PubChem BioAssay (Tox21) are Potency and outcome values, retold here.

Inconclusive results are not listed. Activity calls are given as the source filed them. Unless noted, calls follow the shape of the dose curve; as a rule, active = well fitted curve in the direction sought with a large enough effect in the repeat runs; inconclusive = weak or mixed curves; inactive = no such curve, though single readings can be large; an effect the other way counts as inactive or inconclusive.

The target in assay [1] is Estrogen receptor beta (Homo sapiens) (UniProt Q92731). The experiment in a line: qHTS assay to identify small molecule antagonists of the estrogen receptor beta (ER-beta) signaling pathway (AID 1259378; active = well fitted inhibition curve with a large enough effect in the signal ratio in the repeat runs, not every such curve was filed as active; the % refers to the signal ratio; also: potency is read from the fitted curve at half-maximal effect). An outline of the steps:
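ER-beta-UAS-bla HEK293T (GripTite) cells in 2% charcoal-stripped FBS medium were preincubated 6 hr at 37C, dosed with compound, then stimulated with 1 nM E2 (final) for 16 hr; beta-lactamase reporter read by B/G FRET fluorescence after 2 hr substrate loading.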
For orientation: qHTS replaces the single test concentration by a dilution series.

A short description of assay [2]: qHTS assay to identify small molecule agonists of the androgen receptor (AR) signaling pathway in the presence of an antagonist - cell viability counter screen (AID 1259379). Also: nearly all actives have a fitted effect of over 25% in size. Also: potency is read from the fitted curve at half-maximal effect. A digest of the protocol: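 Counter screen for cell viability run in parallel with the AR agonist-mode luciferase assay. MDA-kb2 cells were co-treated with nilutamide (3.0uM final) and compounds, then incubated 16 hr at 37C, and CellTiter-Fluor fluorescence was measured.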

The nature of assay [3]: qHTS assay to identify small molecule agonists of the estrogen receptor beta (ER-beta) signaling pathway - cell viability counter screen (AID 1259380). Also: nearly all actives have a fitted effect of over 30% in size. Also: potency is read from the fitted curve at half-maximal effect. A digest of the protocol: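 In this qHTS counter screen, HEK293T cells carrying an ER-beta/UAS beta-lactamase reporter, grown in 2% charcoal-stripped FBS, received compound for 16 hr; ATP-based CellTiter-Glo luminescence was then read after 30 min at room temperature.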

Assay [4] can be described thus: qHTS assay to identify small molecule antagonists of the estrogen receptor beta (ER-beta) signaling pathway - cell viability counter screen (AID 1259382). Also: nearly all actives have a fitted effect of over 55% in size. Also: potency is read from the fitted curve at half-maximal effect. An outline of the steps: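 HEK293T ER-beta-UAS-bla, 2% charcoal-stripped FBS; compounds + 1nM E2 16 hr 37C; CellTiter-Glo luminescence, 30 min RT.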
Assay [5] in a line: qHTS assay to identify small molecule agonists or antagonists of the thyroid stimulating hormone receptor (TSHR) signaling pathway - wild type cell line counter screen (AID 1259384; calls by dose curve). A digest of the protocol: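 Wild-type HEK293 cells were plated 18 h at 37 C/5% CO2, pin-dosed with compound plus Ro20-1724 medium, held 30 min at room temperature, then given cAMP-d2 and anti-cAMP-cryptate; fluorescence was read after 1 h. Fifteen concentrations, triplicate.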

Assay [6] concerns the target Thyrotropin receptor (Homo sapiens) (UniProt P16473). Description: qHTS assay to identify small molecule antagonists of the thyroid stimulating hormone receptor (TSHR) signaling pathway (AID 1259385; calls by dose curve; also: nearly all actives have a fitted effect of over 20% in size). A digest of the protocol: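 TSHR-HEK293 cells were plated and held 18 h at 37C/5% CO2, then given compound plus Ro20-1724 and stimulated with TSH at 1.5 ng/mL final. After 30 min at room temperature, cAMP was detected with cAMP-d2/anti-cAMP-cryptate (1 h) by fluorescence.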

Assay [7] deals with Estrogen receptor beta (Homo sapiens) (UniProt Q92731). The experiment in a line: qHTS assay to identify small molecule agonists of the estrogen receptor beta (ER-beta) signaling pathway (AID 1259377; active = well fitted activation curve with a large enough effect in the signal ratio in the repeat runs, not every such curve was filed as active; the % refers to the signal ratio). An outline of the steps:
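Measured by fluorescence intensity from a B/G FRET beta-lactamase substrate (2 h, room temperature) in ER-beta-UAS-bla HEK293T cells treated with DMSO-dissolved compounds for 16 hr at 37C and 5% CO2.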

For assay [8], the target named is Estrogen receptor (Homo sapiens) (UniProt P03372). The experiment in a line: qHTS assay to identify small molecule agonists of the estrogen receptor alpha (ER-alpha) signaling pathway in the presence of an antagonist (AID 1259383; calls by dose curve; also: nearly all actives have a fitted effect of over 15% in size; also: potency is read from the fitted curve at half-maximal effect; as to activation: top concentration of the series differs between compounds). An outline of the steps:
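ER-alpha agonism measured under antagonist challenge: 10.0nM ICI-182,780 (final) plus compound, 15 concentrations, 22hr, VM7Luc4E2 ERE-luciferase cells. Read by luminescence.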

Assay [9] deals with Androgen receptor (Homo sapiens) (UniProt P10275). The experiment in a line: qHTS assay to identify small molecule agonists of the androgen receptor (AR) signaling pathway in the presence of an antagonist (AID 1259381; calls by dose curve; also: nearly all actives have a fitted effect of over 15% in size). A digest of the protocol:
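AR antagonist background: nilutamide 3.0uM final. Cell line: MDA-kb2, MMTV-driven luciferase, responsive to both AR and GR. Exposure 16hr, 37C, no CO2; ONE-Glo luminescence.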

Sequence of Thyrotropin receptor (Homo sapiens) (P16473 whole entry, looked up): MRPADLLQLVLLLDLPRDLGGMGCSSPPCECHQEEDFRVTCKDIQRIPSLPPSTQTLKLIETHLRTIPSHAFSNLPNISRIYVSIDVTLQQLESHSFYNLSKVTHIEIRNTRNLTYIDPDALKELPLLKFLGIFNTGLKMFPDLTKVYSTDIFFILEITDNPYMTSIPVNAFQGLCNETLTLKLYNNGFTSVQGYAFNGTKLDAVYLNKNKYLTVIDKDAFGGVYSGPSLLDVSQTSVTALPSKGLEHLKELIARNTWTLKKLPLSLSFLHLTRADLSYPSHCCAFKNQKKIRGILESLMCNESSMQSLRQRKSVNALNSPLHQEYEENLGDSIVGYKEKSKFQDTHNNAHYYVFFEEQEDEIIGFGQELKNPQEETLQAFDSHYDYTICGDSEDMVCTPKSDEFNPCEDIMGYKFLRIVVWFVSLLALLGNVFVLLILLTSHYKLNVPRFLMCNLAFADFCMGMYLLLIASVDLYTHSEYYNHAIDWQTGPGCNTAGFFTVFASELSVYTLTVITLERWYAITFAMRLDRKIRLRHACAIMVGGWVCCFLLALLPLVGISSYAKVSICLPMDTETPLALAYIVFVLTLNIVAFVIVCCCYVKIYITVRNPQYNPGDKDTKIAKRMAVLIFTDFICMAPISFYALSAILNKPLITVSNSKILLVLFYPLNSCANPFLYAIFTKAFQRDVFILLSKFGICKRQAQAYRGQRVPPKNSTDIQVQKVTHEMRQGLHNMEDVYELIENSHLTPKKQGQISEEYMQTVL
Sequence of Estrogen receptor (Homo sapiens) (P03372 whole entry, looked up): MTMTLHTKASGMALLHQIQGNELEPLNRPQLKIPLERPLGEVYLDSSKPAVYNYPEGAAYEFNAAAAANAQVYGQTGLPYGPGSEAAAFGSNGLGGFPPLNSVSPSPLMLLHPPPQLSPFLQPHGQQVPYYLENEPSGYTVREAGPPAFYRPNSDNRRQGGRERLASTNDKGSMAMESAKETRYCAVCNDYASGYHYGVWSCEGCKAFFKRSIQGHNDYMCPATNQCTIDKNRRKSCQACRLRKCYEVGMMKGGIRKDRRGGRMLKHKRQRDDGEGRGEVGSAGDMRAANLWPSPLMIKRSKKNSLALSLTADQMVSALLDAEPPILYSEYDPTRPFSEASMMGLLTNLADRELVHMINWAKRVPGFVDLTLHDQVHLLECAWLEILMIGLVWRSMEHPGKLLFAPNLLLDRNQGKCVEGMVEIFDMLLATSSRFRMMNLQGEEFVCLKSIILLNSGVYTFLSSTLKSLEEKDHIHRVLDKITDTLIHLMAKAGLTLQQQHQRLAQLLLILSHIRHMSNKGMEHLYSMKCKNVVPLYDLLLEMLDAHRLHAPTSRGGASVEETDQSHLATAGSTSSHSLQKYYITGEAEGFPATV
Sequence of Estrogen receptor beta (Homo sapiens) (Q92731 whole entry, looked up): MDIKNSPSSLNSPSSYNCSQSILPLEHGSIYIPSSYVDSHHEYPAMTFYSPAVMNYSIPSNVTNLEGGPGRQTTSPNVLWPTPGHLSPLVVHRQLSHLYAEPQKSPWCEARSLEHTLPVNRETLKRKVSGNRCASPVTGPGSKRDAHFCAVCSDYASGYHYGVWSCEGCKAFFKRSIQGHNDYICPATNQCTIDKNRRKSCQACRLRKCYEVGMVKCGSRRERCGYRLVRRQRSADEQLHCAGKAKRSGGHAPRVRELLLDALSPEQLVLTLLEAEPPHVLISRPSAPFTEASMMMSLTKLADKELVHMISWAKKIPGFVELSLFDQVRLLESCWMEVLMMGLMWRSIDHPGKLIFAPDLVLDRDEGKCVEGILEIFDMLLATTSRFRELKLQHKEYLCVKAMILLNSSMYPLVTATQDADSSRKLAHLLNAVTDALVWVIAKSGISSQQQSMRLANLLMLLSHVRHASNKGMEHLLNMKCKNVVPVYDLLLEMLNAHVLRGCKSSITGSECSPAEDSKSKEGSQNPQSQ
Sequence of Androgen receptor (Homo sapiens) (P10275 whole entry, looked up): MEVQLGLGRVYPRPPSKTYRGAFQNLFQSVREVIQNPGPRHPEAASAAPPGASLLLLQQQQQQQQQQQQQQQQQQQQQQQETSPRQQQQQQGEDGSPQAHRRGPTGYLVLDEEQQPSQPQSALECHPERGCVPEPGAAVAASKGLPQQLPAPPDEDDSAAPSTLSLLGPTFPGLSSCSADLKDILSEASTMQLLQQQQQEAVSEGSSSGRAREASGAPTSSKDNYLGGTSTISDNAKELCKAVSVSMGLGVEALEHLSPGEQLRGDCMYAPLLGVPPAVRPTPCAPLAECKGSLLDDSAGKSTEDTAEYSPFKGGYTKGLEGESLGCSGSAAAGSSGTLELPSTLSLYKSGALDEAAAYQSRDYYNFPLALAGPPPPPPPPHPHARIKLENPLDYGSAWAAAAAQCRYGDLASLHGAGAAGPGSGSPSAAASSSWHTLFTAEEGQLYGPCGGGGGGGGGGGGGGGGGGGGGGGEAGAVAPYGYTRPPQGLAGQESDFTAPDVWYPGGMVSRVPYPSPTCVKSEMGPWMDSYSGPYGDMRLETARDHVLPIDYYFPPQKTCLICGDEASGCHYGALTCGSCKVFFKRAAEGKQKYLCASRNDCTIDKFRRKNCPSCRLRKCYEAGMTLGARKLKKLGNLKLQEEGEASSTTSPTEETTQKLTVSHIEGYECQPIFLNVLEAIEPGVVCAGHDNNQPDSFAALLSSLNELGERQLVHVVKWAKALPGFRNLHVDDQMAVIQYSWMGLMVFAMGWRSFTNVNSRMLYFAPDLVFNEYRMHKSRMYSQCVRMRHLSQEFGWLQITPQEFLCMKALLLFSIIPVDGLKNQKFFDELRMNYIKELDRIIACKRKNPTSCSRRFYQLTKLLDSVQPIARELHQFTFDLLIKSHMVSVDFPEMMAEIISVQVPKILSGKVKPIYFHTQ

With `CC(C1CC1)C(O)(Cn1cncn1)c1ccc(Cl)cc1` (centres undefined), the Potency entry in assay [1], in assay [2], in assay [3], in [4], in assay [5] and in assay [6] was “inactive” each time.
Take `CCN(CC)C(=O)[C@@H]1C=C2c3cccc4[nH]cc(c34)C[C@H]2N(C)C1`: in assay [7], the compound was classed as inactive. The Potency result in [1], in [2], in [4] and in [8] was “inactive” throughout.
Regarding `Nc1cc2c3c(c1)C(c1ccccc1)=N[C@@H](NC(=O)c1cccnc1)C(=O)N3CC2`, in assay [7], the result was inactive. In addition, the Potency entry in assay [1], in [2], in assay [3], in assay [4], in [8] and in assay [5] was “inactive” each time.
Take `O=C(O)C(Br)CBr` (centres undefined): the call in assay [7] was inactive. Further, the Potency entry in assay [1], in [2], in assay [3], in [4], in assay [8] and in assay [5] was “inactive” throughout. Moreover, the Potency entry in assay [6] was “inactive”.
Turning to `C[C@]1(O)CC[C@H]2[C@@H]3CCC4=CC(=O)CC[C@]4(C)[C@@]3(F)[C@@H](O)C[C@@]21C`, the Potency entry in assay [2], in [4], in assay [5] and in [6] was “inactive” in each case.
For `CCC(=O)C(CCN(C)C)(c1ccccc1)c1ccccc1`, the Potency entry in assay [2], in [3], in assay [9], in [4] and in assay [8] was “inactive” in each case.
`O=C(CCCN1CCC(n2c(=O)[nH]c3ccccc32)CC1)c1ccc(F)cc1`: the Potency entry in assay [9], in assay [4], in assay [8] and in [5] was “inactive” in each case.
Turning to `C(CCOCC1CO1)COCC1CO1` (centres undefined), the Potency result in assay [2], in [3], in assay [4], in assay [8] and in [5] was “inactive” each time.
Regarding `COc1cc2c(cc1OC)[C@@]13CCN4CC5=CCO[C@H]6CC(=O)N2[C@H]1[C@H]6[C@H]5C[C@H]43`, the Potency entry in assay [2], in assay [4], in assay [8] and in [5] was “inactive” throughout.
Regarding `C[C@H]1CCC[C@H](O)CCCCCc2cc(O)cc(O)c2C(=O)O1`, the Potency entry in assay [3], in assay [4], in assay [5] and in [6] was “inactive” throughout. Further, the Potency in assay [8] was 61.6 nM (active).
In the case of `N#CC(CCc1ccc(Cl)cc1)(Cn1cncn1)c1ccccc1` (centres undefined), in [7], the compound was called inactive. The Potency in assay [1] was 30.6 µM (active); in [2], 48.6 µM (active); in assay [3], 68.6 µM (active); in assay [4] it was 48.6 µM (active). In addition, the Potency result in assay [9], in assay [8] and in assay [5] was “inactive” in each case.
On to `CCOC(=O)/C=C(C)/C=C/C[C@@H](C)CCCC(C)C`, for which, in [7], the compound was called inactive. Besides, the Potency result in [2] and in assay [8] was “inactive” throughout. Moreover, the Potency in [3] was 43.3 µM (active).
As for `OC(c1ccccc1)(c1ccccc1)C1CCNCC1`, in assay [7], the result was inactive. Besides, the Potency result in [1], in assay [2], in [3], in [4], in assay [5] and in assay [6] was “inactive” throughout.
Take `CC1(C(=O)Nc2ccc(O)c(Cl)c2Cl)CCCCC1`: the Potency entry in assay [2], in assay [3] and in assay [4] was “inactive” throughout.
`CCCSP(=O)(OCC)Oc1ccc(Br)cc1Cl` (centres undefined): in [7], the result was inactive. For the same compound, the Potency result in assay [2], in assay [3], in assay [4] and in assay [6] was “inactive” throughout.
Regarding `Fc1ccc(C2(Cn3cncn3)OC2c2ccccc2Cl)cc1` (centres undefined), the call in assay [7] was inactive. Also, the Potency in assay [1] is 30.6 µM (active); in assay [3] it was 17.2 µM (active). The Potency result in assay [2], in assay [8], in [5] and in assay [6] was “inactive” each time.
As to `CCc1cc2c(s1)-n1c(C)nnc1CN=C2c1ccccc1Cl`, in assay [7], the compound was classed as inactive. For the same compound, the Potency result in assay [2], in assay [3], in [4] and in [8] was “inactive” throughout.
In the case of `COC(=O)c1ccccc1S(=O)(=O)NC(=O)N(C)c1nc(C)nc(OC)n1`, the Potency result in [2], in assay [3], in assay [4] and in assay [8] was “inactive” throughout.
`CCOC(=O)C(c1c(O)c2ccccc2oc1=O)c1c(O)c2ccccc2oc1=O`: the call in [7] was inactive. The Potency entry in [2], in assay [9], in assay [8] and in assay [5] was “inactive” each time.
For the compound `CC(Oc1ccc(Oc2ncc(C(F)(F)F)cc2Cl)cc1)C(=O)O` (centres undefined), the Potency result in assay [2], in [9], in assay [8], in [5] and in assay [6] was “inactive” in each case. Also, the Potency in assay [3] was 17.2 µM (active).
Regarding `Cc1ncc2n1-c1ccc(Cl)cc1C(c1ccccc1F)=NC2`, the compound was called inactive in [7]. Further, the Potency entry in assay [2], in assay [3], in [4], in [8], in [5] and in [6] was “inactive” each time.
Regarding `CCN(CC)c1nc(C)cc(OP(=S)(OC)OC)n1`, the outcome in assay [7] was inactive. For the same compound, the Potency entry in [1], in [2], in assay [4], in [8] and in assay [6] was “inactive” each time.
Turning to `CC(C)CP(=S)(S)CC(C)C`, the Potency result in [2], in [8], in assay [5] and in [6] was “inactive” in each case.
Take `COC(=O)C1=CCCN(C)C1`: the compound was called inactive in [7]. Also, the Potency result in [1], in [2], in [3], in assay [4], in assay [8] and in [5] was “inactive” in each case. For the same compound, the Potency result in assay [6] was “inactive”.
With `CCCCP(CCCC)CCCC`, the Potency result in assay [1], in assay [2], in assay [4], in assay [8] and in [5] was “inactive” each time.
Regarding `CC1(C)CON(Cc2ccccc2Cl)C1=O`, the outcome in assay [7] was inactive. Also, the Potency result in assay [1], in [2], in assay [3], in assay [4], in [8] and in assay [5] was “inactive” throughout. Moreover, in assay [6], the Potency result is “inactive”.
In the case of `COc1ccc2c(c1OC)CN1CCc3cc4c(cc3C1C2)OCO4` (centres undefined), the Potency result in [2], in assay [9], in assay [4], in [8], in assay [5] and in assay [6] was “inactive” throughout. Further, in [3], the Potency is 9.44 µM (active).
In the case of `OC(c1ccc(F)cc1)(c1cncnc1)c1ccccc1Cl` (centres undefined), in [7], the outcome was inactive. Besides, the Potency entry in assay [2], in assay [3], in assay [4], in assay [8], in assay [5] and in [6] was “inactive” in each case.
